Laboratory results reported in PubChem BioAssay AID1159580 (chemical genetic matrix, 2015).
Where “and” joins values, the source holds several entries; their conditions need not be identical. Equal entries are not always repeated. The campaign covered roughly 5,500 compounds. About 2,000 (36%) were called active. About 18% were inconclusive and are not listed. No stated cut-off is given here; in the data, active means normalized growth mostly below about 0.91 (no sharp cut-off); inconclusive means no clear call, values can overlap the other calls; inactive means mostly above about 0.92. The list shows a part of the results.

Test: chemical genetic growth profiling, strain panel (AID 1159580);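 further: tested at 20 µM; growth read once vehicle control cultures reached saturation at 30 °C; 1 = growth at the plate median or of vehicle wells; lower values mean less growth of the strain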
Details: S. cerevisiae deletion strains, growth OD

Measured: normalized growth

CC(=O)O[C@H]1C[C@@H](OC(C)=O)C(C)(C)C2C[C@@H](OC(C)=O)[C@]3(C)C(CC[C@@]4(C)[C@H](c5ccoc5)OC(=O)[C@H]5O[C@]543)[C@]21C (some centres not stated)
inactive: locus YAL021C, strain ccr4, active compounds read low 0.993 | locus YAL026C, strain drs2, active compounds read low 0.984 | locus YAL030W, strain snc1, active compounds read low 0.993 | locus YBL061C, strain skt5, active compounds read low 0.993 | locus YBR009C, strain hhf1, active compounds read low 1.02 | locus YBR021W, strain FUR4, active compounds read low 0.969 | locus YBR023C, strain chs3, active compounds read low 0.996 | locus YBR171W, strain sec66, active compounds read low 0.991 | locus YBR229C, strain ROT2, active compounds read low 0.992 | locus YBR231C, strain swc5, active compounds read low 1.01 | locus YBR279W, strain paf1, active compounds read low 1 | locus YCL011C, strain gbp2, active compounds read low 1 | locus YCL016C, strain dcc1, active compounds read low 0.992 | locus YCL029C, strain bik1, active compounds read low 1.01 | locus YCL061C, strain MRC1, active compounds read low 1 | locus YCL069W, strain vba3, active compounds read low 0.999 | locus YCR088W, strain abp1, active compounds read low 1 | locus YDL005C, strain med2, active compounds read low 0.993 | locus YDL035C, strain GPR1, active compounds read low 1.02 | locus YDL040C, strain nat1, active compounds read low 0.999 | locus YDL074C, strain BRE1, active compounds read low 1.01 | locus YDL101C, strain DUN1, active compounds read low 0.991 | locus YDL134C, strain PPH21, active compounds read low 0.994 | locus YDL185W, strain tfp1, active compounds read low 1 | locus YDL192W, strain arf1, active compounds read low 1.01 | locus YDR001C, strain nth1, active compounds read low 0.976 | locus YDR069C, strain doa4, active compounds read low 0.975 | locus YDR101C, strain arx1, active compounds read low 1.02 | locus YDR137W, strain rgp1, active compounds read low 0.963 | locus YDR159W, strain sac3, active compounds read low 0.96 | locus YDR162C, strain NBP2, active compounds read low 1.02 | locus YDR195W, strain ref2 0.954 | locus YDR297W, strain sur2, active compounds read low 0.998 | locus YDR318W, strain mcm21, active compounds read low 1.01 | locus YDR334W, strain swr1, active compounds read low 0.971 | locus YDR335W, strain msn5, active compounds read low 0.993 | locus YDR388W, active compounds read low 0.999 | locus YDR392W, strain spt3, active compounds read low 0.989 | locus YDR502C, strain sam2, active compounds read low 0.998 | locus YEL003W, strain gim4, active compounds read low 0.988 | locus YEL037C, strain rad23, active compounds read low 0.994 | locus YEL061C, strain CIN8 (second series), active compounds read low 0.991 | locus YEL061C, strain CIN8, active compounds read low 1.02 | locus YER015W, strain faa2, active compounds read low 1 | locus YER016W, strain bim1, active compounds read low 0.993 | locus YER110C, active compounds read low 1 | locus YER111C, strain swi4, active compounds read low 0.988 | locus YER155C, strain BEM2 (second series), active compounds read low 0.996 | locus YER155C, strain BEM2, active compounds read low 1 | locus YER167W, strain BCK2, active compounds read low 0.998 | locus YFR010W, strain ubp6, active compounds read low 0.973 | locus YGL078C, strain dbp3, active compounds read low 0.997 | locus YGL086W, strain mad1, active compounds read low 1.02 | locus YGL167C, strain pmr1, active compounds read low 0.987 | locus YGL173C, strain kem1, active compounds read low 0.999 | locus YGL227W, strain vid30, active compounds read low 1.01 | locus YGL240W, strain doc1, active compounds read low 0.999 | locus YGL248W, strain PDE1, active compounds read low 0.99 | locus YGL253W, strain hxk2, active compounds read low 0.995 | locus YGR078C, strain PAC10, active compounds read low 0.991 | locus YGR135W, strain pre9, active compounds read low 0.979 | locus YGR252W, strain gcn5, active compounds read low 0.966 | locus YHR013C, strain ard1, active compounds read low 0.987 | locus YHR027C, strain rpn1, active compounds read low 0.968 | locus YHR030C, strain SLT2, active compounds read low 0.978 | locus YHR079C, strain IRE1 (second series), active compounds read low 0.989 | locus YHR079C, strain IRE1, active compounds read low 0.984 | locus YHR094C, strain hxt1, active compounds read low 1.01 | locus YHR129C, strain ARP1, active compounds read low 1.02 | locus YHR142W, strain chs7, active compounds read low 1 | locus YHR200W, strain rpn10, active compounds read low 0.995 | locus YIL066C, strain RNR3, active compounds read low 1.01 | locus YIL073C, strain SPO22, active compounds read low 0.989 | locus YIL125W, strain kgd1, active compounds read low 0.996 | locus YIR030C, strain dcg1, active compounds read low 1 | locus YJL092W, strain hpr5, active compounds read low 1.01 | locus YJL095W, strain BCK1 (second series), active compounds read low 0.995 | locus YJL095W, strain BCK1, active compounds read low 1.02 and 0.984 | locus YJL115W, strain asf1, active compounds read low 0.974 | locus YJL129C, strain trk1, active compounds read low 0.979 | locus YJL134W, strain LCB3, active compounds read low 1.02 | locus YJL154C, strain vps35, active compounds read low 0.98 | locus YJL164C, strain tpk1, active compounds read low 0.997 | locus YJL166W, strain qcr8, active compounds read low 1.03 | locus YJL168C, strain set2, active compounds read low 0.999 | locus YJL187C, strain SWE1 (second series), active compounds read low 0.989 | locus YJL187C, strain SWE1, active compounds read low 0.999 | locus YJR043C, strain POL32, active compounds read low 1.02 | locus YJR066W, strain TOR1, active compounds read low 0.932 | locus YKL009W, strain mrt4, active compounds read low 1 | locus YKL068W, active compounds read low 1.01 | locus YKL160W, strain elf1, active compounds read low 1 | locus YKL190W, strain CNB1, active compounds read low 1.01 | locus YKR001C, strain vps1, active compounds read low 1 | locus YKR026C, strain gcn3, active compounds read low 0.995 | locus YKR091W, strain srl3, active compounds read low 0.989 | locus YLL001W, strain dnm1, active compounds read low 0.988 | locus YLL026W, active compounds read low 0.997 | locus YLL041C, strain sdh2, active compounds read low 0.987 | locus YLR027C, strain aat2, active compounds read low 1.01 | locus YLR039C, strain RIC1, active compounds read low 0.981 | locus YLR058C, strain SHM2, active compounds read low 1.01 | locus YLR102C, strain apc9, active compounds read low 0.999 | locus YLR113W, strain HOG1, active compounds read low 1.03 | locus YLR221C, strain rsa3, active compounds read low 0.995 | locus YLR258W, strain gsy2, active compounds read low 0.998 | locus YLR262C, strain YPT6 (second series), active compounds read low 0.969 | locus YLR262C, strain YPT6, active compounds read low 0.974 | locus YLR268W, strain sec22, active compounds read low 1 | locus YLR320W, strain mms22, active compounds read low 1.02 | locus YLR330W, strain CHS5, active compounds read low 1.01 | locus YLR342W, strain FKS1, active compounds read low 1 | locus YLR357W, strain rsc2, active compounds read low 0.997 | locus YLR370C, strain arc18, active compounds read low 0.995 | locus YLR371W, strain rom2, active compounds read low 1 | locus YLR384C, strain iki3, active compounds read low 1.01 | locus YLR418C, strain cdc73, active compounds read low 0.996 | locus YML016C, strain PPZ1, active compounds read low 1.01 | locus YML032C, strain rad52, active compounds read low 1 | locus YML120C, strain ndi1, active compounds read low 0.995 | locus YML124C, strain tub3, active compounds read low 1 | locus YMR058W, strain fet3, active compounds read low 0.985 | locus YMR078C, strain ctf18, active compounds read low 0.989 | locus YMR125W, strain sto1, active compounds read low 0.983 | locus YMR129W, active compounds read low 0.994 | locus YMR205C, strain PFK2, active compounds read low 0.988 | locus YMR223W, strain ubp8, active compounds read low 0.996 | locus YMR231W, strain pep5, active compounds read low 0.981 | locus YMR307W, strain GAS1, active compounds read low 0.895 | locus YNL067W, strain RPL9B, active compounds read low 1.01 | locus YNL071W, strain lat1, active compounds read low 0.992 | locus YNL128W, strain TEP1, active compounds read low 1.02 | locus YNL153C, strain GIM3, active compounds read low 1.02 | locus YNL183C, strain NPR1, active compounds read low 0.93 | locus YNL209W, strain ssb2, active compounds read low 0.995 | locus YNL233W, strain BNI4, active compounds read low 0.974 | locus YNL248C, strain rpa49, active compounds read low 0.971 | locus YNL250W, strain rad50, active compounds read low 0.98 | locus YNL271C, strain bni1, active compounds read low 1 | locus YNL298W, strain CLA4, active compounds read low 1.01 | locus YNL307C, strain MCK1, active compounds read low 0.986 | locus YNL322C, strain KRE1 (second series), active compounds read low 0.999 | locus YNR049C, strain mso1, active compounds read low 0.991 | locus YNR052C, strain pop2, active compounds read low 0.996 | locus YOL012C, strain htz1 1 | locus YOL147C, strain pex11, active compounds read low 0.999 | locus YOR001W, strain rrp6, active compounds read low 0.979 | locus YOR061W, strain CKA2, active compounds read low 0.997 | locus YOR069W, strain VPS5, active compounds read low 0.991 | locus YOR070C, strain gyp1, active compounds read low 0.986 | locus YOR080W, strain dia2, active compounds read low 0.997 | locus YOR083W, strain WHI5, active compounds read low 1 | locus YOR106W, strain vam3, active compounds read low 0.983 | locus YOR136W, strain idh2, active compounds read low 0.996 | locus YOR144C, strain elg1, active compounds read low 1 | locus YOR184W, strain ser1, active compounds read low 1 | locus YOR231W, strain MKK1, active compounds read low 0.987 | locus YOR265W, strain rbl2, active compounds read low 0.989 | locus YOR270C, strain vph1, active compounds read low 0.858 | locus YOR290C, strain snf2, active compounds read low 0.994 | locus YOR316C, strain cot1, active compounds read low 0.999 | locus YPL051W, strain arl3, active compounds read low 1 | locus YPL055C, strain LGE1, active compounds read low 1.02 | locus YPL078C, strain atp4, active compounds read low 1.01 | locus YPL106C, strain sse1, active compounds read low 1.05 | locus YPL240C, strain hsp82, active compounds read low 0.994 | locus YPL256C, strain CLN2, active compounds read low 0.989 | locus YPR119W, strain clb2, active compounds read low 1.01 | locus YPR141C, strain kar3, active compounds read low 0.996 | locus YPR163C, strain tif3, active compounds read low 1 | locus YPR167C, strain met16, active compounds read low 1 | strain wtn01, active compounds read low 1
